Drawing on PubChem BioAssay (EPA / NIEHS), this text covers outcome and AC50 for 19 compounds.

Read-out in assay [1]: E-selectin (Homo sapiens) (UniProt P16581)
Kind of assay: BSK_SAg_Eselectin: BioMAP Diversity Plus: SAg Assay for Eselectin Biomarker Activity (AID 2283091). To be noted: primary human HUVEC with PBMC; actives raise or lower the signal. In outline:
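Endpoint values derive from bidirectional fitting relative to DMSO, using ELISA-measured E-selectin in a human vascular co-culture (umbilical vein endothelium plus PBMC) sampled 24 h after dosing.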

Read-out in assay [2]: Monokine induced gamma interferon (MIG), CXCL9 (gene 4283)
Kind of assay: BSK_SAg_MIG: BioMAP Diversity Plus: SAg Assay for Monokine induced gamma interferon (MIG) Biomarker Activity (AID 2283092). The settings on record: primary human HUVEC with PBMC; actives raise or lower the signal. In short, it runs like this: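 ELISA readout of MIG/CXCL9; primary human umbilical vein endothelial cells co-cultured with peripheral blood mononuclear cells; 24 h post-dose; gain/loss fit vs DMSO baseline.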

Read-out in assay [3]: Interleukin-8 (IL8), CXCL8 (gene 3576)
Put plainly: BSK_SAg_IL8: BioMAP Diversity Plus: SAg Assay for Interleukin-8 (IL8) Biomarker Activity (AID 2283094). The settings on record: primary human HUVEC with PBMC; actives raise or lower the signal. In outline:
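Human umbilical vein endothelial cells co-cultured with peripheral blood mononuclear cells; IL-8 measured by ELISA 24 h after chemical dosing. Bidirectional concentration-response fitting used DMSO as negative control and activity baseline.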

Assay [4] can be described thus: BSK_SAg_Proliferation: Cell Proliferation Assessment in the BioMAP Diversity Plus: SAg Assay (AID 2283095).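 Further: relative cell number as total protein by SRB absorbance in sub-confluent culture.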 The settings on record: primary human HUVEC with PBMC. In outline: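 Human umbilical vein endothelial cells co-cultured with peripheral blood mononuclear cells; total protein measured by sulforhodamine B staining (0.1% SRB after 10% TCA fixation), absorbance at 560 nm, at 96 h. Bidirectional fit against DMSO baseline.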

Assay [5] is described as follows: BSK_SAg_SRB: Viability Assessment in the BioMAP Diversity Plus: SAg Assay (AID 2283096).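 Further: cells read one day after compound addition; hits may be either gain or loss of signal compared with DMSO.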 The settings on record: primary human HUVEC with PBMC. In outline:
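Total protein by sulforhodamine B staining, 24 h after dosing, in HUVEC–PBMC co-culture; DMSO-referenced bidirectional fitting.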

A short description of assay [6]: BSK_SAg_PBMCCytotoxicity: PBMC Cytotoxicity Assessment in the BioMAP Diversity Plus: SAg Assay (AID 2283093).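 Further: PBMC viability measured as Alamar Blue reduction fluorescence at 546/580 nm; fitted both ways against DMSO so a hit may be loss or gain of signal.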 To be noted: primary human HUVEC with PBMC. In outline:
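Compound added to 75,000 PBMC/well for 1 h; SEB and TSST-1 then added at 20 ng/mL final each; 90 h incubation; Alamar Blue 6 h; read 546/580 nm ex/em. Activity fitted bidirectionally relative to DMSO baseline.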

Assay [7] addresses human CYP19A1, CYP19A1 (gene 1588) (UniProt P11511). Kind of assay: NVS_ADME_hCYP19A1: NovaScreen (NVS) CYP450-related Enzyme Activity (ADME) Assay for human CYP19A1 (AID 2283098; active means hit-call score of the fitted dose curve at least 0.9, where 1 is the maximum;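 on AC50: potency for inhibitors seen as loss of fluorescent enzyme signal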). In outline:
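Biochem, cell-free; recombinant enzyme + specific substrate; fluorescence intensity at 0.5 h post-dose; 10 uM duplicate primary, conc. series for actives; acetonitrile = negative control/baseline; positive and negative controls on every plate.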

Assay [8] deals with human CYP1A1, CYP1A1 (gene 1543) (UniProt P04798). Put plainly: NVS_ADME_hCYP1A1: NovaScreen (NVS) CYP450-related Enzyme Activity (ADME) Assay for human CYP1A1 (AID 2283100; active means hit-call score of the fitted dose curve at least 0.9, where 1 is the maximum). In short, it runs like this: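 Inhibition of recombinant CYP1A1 turnover was assessed fluorometrically in a biochemical format 1 h after compound exposure. Testing began at 10 uM in duplicate and progressed to concentration series reaching 20 uM, with on-plate positive and negative controls.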

Assay [9] deals with human CYP2A6, CYP2A6 (gene 1548) (UniProt P11509). Kind of assay: NVS_ADME_hCYP2A6: NovaScreen (NVS) CYP450-related Enzyme Activity (ADME) Assay for human CYP2A6 (AID 2283099; active means hit-call score of the fitted dose curve at least 0.9, where 1 is the maximum). The procedure: NVS_ADME_hCYP2A6 is a biochemical, single-readout assay that uses extracted gene-proteins from insect cells in a cell-free assay. Measurements were taken 0.5 hour after chemical dosing in a 96-well plate.NVS_ADME_hCYP2A6 is one of one assay component(s) measured or calculated from the NVS_ADME_hCYP2A6 assay. It is designed to make measurements of enzyme activity, a form of enzyme reporter, as detected with fluorescence intensity signals by Fluorescence technology.Data from the assay component NVS_ADME_hCYP2A6 was analyzed into 1 assay endpoint. This assay endpoint, NVS_ADME_hCYP2A6, was analyzed in the positive analysis fitting direction relative to Acetonitrile as the negative control and baseline of activity. Using a type of enzyme reporter, loss-of-signal activity can be used to understand changes in the enzymatic activity as they relate to the gene CYP2A6. Furthermore, this assay endpoint can be referred to as a primary readout, because this assay has produced multiple assay endpoints where this one serves a enzymatic activity function. To generalize the intended target to other relatable targets, this assay endpoint is annotated to the cyp intended target family, where the subfamily is xenobiotic metabolism.
Binding assays used specific radioligands (tritiated, iodinated) with non-radioactive competitive displacement ligands in agonist or antagonist protocols (as indicated) and various reference compounds and inhibitors to titrate specific binding to receptors and transporters. Most enzyme assays (CYPs, kinases, phosphatases, proteases, HDACs) used recombinant protein and specific substrates (fluorescence mostly, some colorimetric and radioactive) and inhibitors, followed by a biochemical separation of substrate and product. All assays for the biochemical HTS were initially run in duplicate at a single concentration (10 uM for CYP450 assays and 25 uM for all others). Assay-chemical combinations meeting a pre-defined threshold (e.g., 30% inhibition and other criteria defined below) were then run in singleton concentration-response format with maximum concentration of 20 uM for CYPs and 50 uM for all others. Each assay was run with positive and negative controls, and concurrent controls on every plate. The follow-up (secondary) screen tested active chemical-pairs in concentration series, as well as a few additional assays not tested in the primary screen, some selected negative inactives, and several cases re-run in the concentration series for confirmatory purposes.

Each structure is given as a SMILES string. Results filed as inconclusive are left out. Calls of active or inactive are those of the source. How the source made its calls, unless noted: active means hit-call score of the fitted dose curve at least 0.9, where 1 is the maximum; inactive means score below 0.9.

Chain of E-selectin (Homo sapiens) (P16581 whole entry, looked up): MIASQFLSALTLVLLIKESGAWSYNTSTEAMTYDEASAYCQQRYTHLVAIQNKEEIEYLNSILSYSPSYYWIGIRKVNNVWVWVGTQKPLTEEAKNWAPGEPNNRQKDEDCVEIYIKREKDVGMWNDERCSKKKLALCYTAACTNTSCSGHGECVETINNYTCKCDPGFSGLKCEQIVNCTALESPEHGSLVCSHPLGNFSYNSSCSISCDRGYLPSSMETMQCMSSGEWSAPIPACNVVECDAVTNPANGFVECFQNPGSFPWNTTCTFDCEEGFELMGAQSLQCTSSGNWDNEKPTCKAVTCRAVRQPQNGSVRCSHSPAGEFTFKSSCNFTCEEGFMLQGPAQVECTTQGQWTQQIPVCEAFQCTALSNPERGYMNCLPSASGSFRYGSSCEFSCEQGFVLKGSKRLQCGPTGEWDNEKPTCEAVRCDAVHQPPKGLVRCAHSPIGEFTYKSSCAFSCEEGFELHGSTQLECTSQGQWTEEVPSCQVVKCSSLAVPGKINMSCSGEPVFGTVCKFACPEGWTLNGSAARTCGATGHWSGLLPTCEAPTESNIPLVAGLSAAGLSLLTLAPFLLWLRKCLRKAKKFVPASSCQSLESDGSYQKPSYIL
Chain of human CYP1A1, CYP1A1 (gene 1543) (P04798 whole entry, looked up): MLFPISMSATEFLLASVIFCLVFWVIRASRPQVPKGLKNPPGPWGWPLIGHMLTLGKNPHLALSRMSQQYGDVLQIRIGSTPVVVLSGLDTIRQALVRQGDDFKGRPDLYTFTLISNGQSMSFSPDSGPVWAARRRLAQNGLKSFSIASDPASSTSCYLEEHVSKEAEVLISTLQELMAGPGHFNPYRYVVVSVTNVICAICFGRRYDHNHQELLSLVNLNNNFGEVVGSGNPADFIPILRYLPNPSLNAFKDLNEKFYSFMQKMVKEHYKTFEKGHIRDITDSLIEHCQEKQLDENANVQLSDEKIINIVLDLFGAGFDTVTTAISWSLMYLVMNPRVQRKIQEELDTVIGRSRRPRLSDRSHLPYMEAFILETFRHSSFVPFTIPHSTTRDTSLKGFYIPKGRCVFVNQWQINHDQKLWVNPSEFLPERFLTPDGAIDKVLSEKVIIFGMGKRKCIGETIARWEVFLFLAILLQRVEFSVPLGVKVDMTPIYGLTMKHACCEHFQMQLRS
Chain of human CYP19A1, CYP19A1 (gene 1588) (P11511 whole entry, looked up): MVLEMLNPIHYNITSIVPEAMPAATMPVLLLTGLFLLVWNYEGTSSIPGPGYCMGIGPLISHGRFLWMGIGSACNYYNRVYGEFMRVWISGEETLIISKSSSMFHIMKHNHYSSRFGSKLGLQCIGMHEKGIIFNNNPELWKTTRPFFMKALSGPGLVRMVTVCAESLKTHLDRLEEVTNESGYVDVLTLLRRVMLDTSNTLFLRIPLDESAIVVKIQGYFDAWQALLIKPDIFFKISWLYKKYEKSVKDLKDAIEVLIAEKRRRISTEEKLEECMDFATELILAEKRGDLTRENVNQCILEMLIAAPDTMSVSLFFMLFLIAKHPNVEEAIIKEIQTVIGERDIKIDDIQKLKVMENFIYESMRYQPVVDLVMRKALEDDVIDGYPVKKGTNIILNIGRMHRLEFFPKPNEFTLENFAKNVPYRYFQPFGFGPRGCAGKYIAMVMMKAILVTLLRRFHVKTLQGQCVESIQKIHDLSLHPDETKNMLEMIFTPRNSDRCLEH
Chain of human CYP2A6, CYP2A6 (gene 1548) (P11509 whole entry, looked up): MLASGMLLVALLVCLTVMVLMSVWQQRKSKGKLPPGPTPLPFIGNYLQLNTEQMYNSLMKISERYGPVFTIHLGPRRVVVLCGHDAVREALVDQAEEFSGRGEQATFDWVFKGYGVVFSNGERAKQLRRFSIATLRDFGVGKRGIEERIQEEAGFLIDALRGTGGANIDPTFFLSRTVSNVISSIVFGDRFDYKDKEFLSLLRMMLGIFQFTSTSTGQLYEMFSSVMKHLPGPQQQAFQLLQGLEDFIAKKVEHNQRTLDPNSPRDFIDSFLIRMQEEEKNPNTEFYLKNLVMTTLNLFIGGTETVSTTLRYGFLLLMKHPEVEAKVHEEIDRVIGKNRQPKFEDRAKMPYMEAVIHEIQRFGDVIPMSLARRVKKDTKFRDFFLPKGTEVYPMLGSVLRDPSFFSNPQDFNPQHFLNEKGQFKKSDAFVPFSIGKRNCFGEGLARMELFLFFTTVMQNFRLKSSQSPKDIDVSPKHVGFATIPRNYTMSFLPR

Regarding `Cc1ccn2nc(S(=O)(=O)Nc3c(F)cccc3F)nc2n1`, the outcome in [1], in [2], in [3], in assay [4] and in assay [5] was inactive.

Turning to `CC(Oc1cccc(Cl)c1)C(=O)O` (centres undefined), the result in [1], in assay [2], in assay [6], in assay [3], in [4] and in assay [5] was inactive.

The term AC50 denotes the concentration at which the activity in the assay is half-maximal. Turning to `CCOP(=S)(OCC)Oc1ccc([N+](=O)[O-])cc1`, the half-maximal activity concentration (AC50) in assay [1] was 32.8 µM (active); in assay [4], 32.1 µM (active); in assay [8], 3.28 µM (active). Further, the result in assay [2], in assay [6], in [3], in assay [5] and in [7] was inactive.

Turning to `CCOP(=S)(OCC)SCCSCC`, the outcome in assay [1], in assay [2], in [3], in [4] and in assay [5] was inactive.

On to `CCC(=NOC/C=C/Cl)C1=C(O)CC(C2CCOCC2)CC1=O` (centres undefined), for which the outcome in [1], in assay [2], in assay [6], in assay [3], in assay [4] and in [5] was inactive.

Consider `CC(C1CC1)C(O)(Cn1cncn1)c1ccc(Cl)cc1` (centres undefined), for which the result in [1], in assay [2], in [6], in assay [3], in assay [4] and in [5] was inactive. The AC50 in assay [7] was 5.27 µM (active).

Take `CC(C)=CC1C(C(=O)OCN2C(=O)C3=C(CCCC3)C2=O)C1(C)C` (centres undefined): the results for the AC50 in [1], in assay [2] and in [4] were 14.4 µM (active), 34.2 µM (active) and 26.1 µM (active), respectively. Besides, in assay [5], the result was inactive.

For `CCOP(=S)(OCC)Oc1cc(C)nc(C(C)C)n1`, the outcome in assay [1], in assay [2], in [3], in assay [4], in assay [5] and in assay [7] was inactive.

For `CCNc1nc(Cl)nc(NC(C)(C)C#N)n1`, in assay [1], the concentration at half-maximal activity (AC50) is 4.59 µM (active). Besides, the result in assay [2], in assay [6], in assay [3], in assay [4] and in assay [5] was inactive.

As for `CCCOc1nn(C(=O)NS(=O)(=O)c2ccccc2C(=O)OC)c(=O)n1C`, the result in [1], in assay [2], in assay [6], in assay [3], in [4] and in [5] was inactive.

With `COc1ccc(C(=CC(=O)N2CCOCC2)c2ccc(Cl)cc2)cc1OC`, the AC50 in [1] is 5.93 µM (active); in assay [2], 25 µM (active); in assay [3], 8.93 µM (active); in [4], 12.9 µM (active); in assay [7], 4.42 µM (active); in [8], 6.61 µM (active). The outcome in assay [5] was inactive.

With `COP(=O)(NC(C)=O)SC` (centres undefined), the outcome in assay [1], in assay [2], in assay [3], in assay [4], in assay [5] and in assay [7] was inactive.

As to `CC(COc1ccc(Oc2ccccc2)cc1)Oc1ccccn1` (centres undefined), the result in assay [1], in assay [2] and in assay [3] was inactive. In addition, the AC50 in assay [4] was 26.7 µM (active); in assay [5], 7.1 µM (active).

With `COP(=O)(OC)OC(Br)C(Cl)(Cl)Br` (centres undefined), the half-maximal activity concentration (AC50) in [1] is 22.7 µM (active); in [2] it was 36.8 µM (active); in [3], 22.9 µM (active); in assay [4], 7.28 µM (active); in assay [5], 30.4 µM (active).

In the case of `CCCCOC(=O)c1ccccc1C(=O)O`, the result in [1], in [2], in assay [3], in assay [4], in assay [5] and in assay [7] was inactive.

Consider `C[Si](Cn1cncn1)(c1ccc(F)cc1)c1ccc(F)cc1`, for which the AC50 in assay [1] was 19.8 µM (active); in [3], 16.8 µM (active); in [4], 22.5 µM (active); in [7], 3.78 µM (active); in assay [9] it was 1.75 µM (active); in assay [8], 3.27 µM (active). For the same compound, the outcome in [2] and in [5] was inactive.

Regarding `O=C(O)c1cc(Oc2ccc(C(F)(F)F)cc2Cl)ccc1[N+](=O)[O-]`, the result in assay [1], in [2], in [6], in assay [3], in assay [4] and in [5] was inactive.

As to `Nc1nc(N)nc(NC2CC2)n1`, the outcome in assay [1], in assay [2], in assay [3], in assay [4] and in [5] was inactive.

Turning to `CNC(=O)ON=C(SC)C(=O)N(C)C`, the outcome in assay [1], in assay [2], in assay [6], in assay [3], in assay [5] and in [7] was inactive. In assay [4], the AC50 is 20 µM (active).
